These results are taken from PubChem BioAssay (NCATS).

Structures are written as SMILES. Results filed as inconclusive are left out. The source made the active and inactive calls. Calls come from the whole dose curve; as a rule, active = well fitted cell-killing curve with a large enough effect; inconclusive = small, poorly fitted or top-dose-only effect, or effect the other way; inactive = no such curve, though single readings can be large or run the other way.
Potency is the fitted concentration of half-maximal effect.

The nature of the assay: Quantitative High-Throughput drug screen in 47 multiple myeloma cell lines against the NCATS MIPE library collection: Delta47_JCRB cell viability assay (AID 1918925; note: nearly all actives have a fitted effect of over 45% in size). The note with it: Delta47 myeloma viability, CellTiter-Glo ATP, 48 h; series mostly up to 45.8 µM; viability (% of DMSO): at the top concentration. The source says: PI: Beverly A. Mock Ph.D.
Laboratory of Cancer Biology and Genetics,
Center for Cancer Research, National Cancer Institute,
National Institute of Health, Bethesda, Maryland
Drug resistance and disease progression are common in multiple myeloma (MM) patients, underscoring the need for new therapeutic combinations. […] We hypothesized that effective combinations would reduce MYC expression and enhance p16 activity. […] These preclinical data identify potentially useful drug combinations for evaluation in drug-resistant MM and reveal potential mechanisms of combined drug sensitivity.
Described herein is the primary MIPE qHTS used to cherrypick compounds. Validated compounds were then further tested for potential synergistic activiy.
[1] Peat TJ, Gaikwad SM, Dubois W, Gyabaah-Kessie N, Zhang S, Gorjifard S, Phyo Z, Andres M, Hughitt VK, Simpson RM, Miller MA, Girvin AT, Taylor A, Williams D, D'Antonio N, Zhang Y, Rajagopalan A, Flietner E, Wilson K, Zhang X, Shinn P, Klumpp-Thomas C, McKnight C, Itkin Z, Chen L, Kazandijian D, Zhang J, Michalowski AM, Simmons JK, Keats J, Thomas CJ, Mock BA. Drug combinations identified by high-throughput screening promote cell cycle transition and upregulate Smad pathways in myeloma. Cancer Lett. 2023 Aug 1;568:216284. doi: 10.1016/j.canlet.2023.216284. Epub 2023 Jun 24. PMID: 37356470; PMCID: PMC10408729.
SEQUENCE No. (e.g., 1, 2, 3, etc.); […] (e.g., Cells, Incubation, Reagent, etc.); VALUE and DESCRIPTION.
1; Cells; 5 uL; white, solid bottom 1536-well Greiner assay plate.
2; Compounds; 23 nL; Kalypsis pin tool (Wako USA) equipped with a 1536-well pin head to transfer to the assay plates.
3; Incubation; 48 hours; 37C incubation.
4; Reagent;5uL; CellTiter Glo (Promega).
5; Detector; 425V; Luminescence; Viewlux PerkinElmer.
NOTES (numbers refer to Sequence numbers above)
1. The cell-based screening methods employed in this study were like those previously published. Briefly, the corresponding myeloma cell lines were screened in 1,536-well plates with 500 cells, 5-uL per well for inhibition of cell viability (assessed by measuring ATP levels with CellTiterGlo).
2. NCATS MIPE 4.0 library of approved and investigational drugs were added using the Kalypsis pin tool. Wells treated with DMSO only for 100% viability and media only wells for 0% viability were used as controls.
3. The assay plates were covered and incubated for 48 hours in a 37C, 5% CO2 incubator with controlled humidity.
4. After 48 hours, CellTilter-GloTM luminescent substrate mix (Promega) reagent was added to the assay plate and plates we incubated for 5 min at room temperature.
5. Signal was measured as median relative luminescence units on a ViewLux (PerkinElmer) multiplate reader.
[1] Heske CM, Davis MI, Baumgart JT, Wilson K, Gormally MV, Chen L, Zhang X, Ceribelli M, Duveau DY, Guha R, Ferrer M, Arnaldez FI, Ji J, Tran HL, Zhang Y, Mendoza A, Helman LJ, Thomas CJ. Matrix Screen Identifies Synergistic Combination of PARP Inhibitors and Nicotinamide Phosphoribosyltransferase (NAMPT) Inhibitors in Ewing Sarcoma. Clin Cancer Res. 2017 Dec 1;23(23):7301-7311. doi: 10.1158/1078-0432.CCR-17-1121. Epub 2017 Sep 12. PMID: 28899971; PMCID: PMC6636827.
On the technique in general: ATP-based viability assays read luminescence as a measure of living cells.
As for `Cc1ncc(-c2ccnc(Nc3ccc(S(C)(=O)=O)cc3)n2)n1C(C)C`, the Potency was 2.35 µM (active).
Same read-out and setting: then `CC1=C(C(=O)Nc2cc3cn[nH]c3cc2F)C(c2ccc(Cl)cc2F)N=C(c2ccnc(Cl)c2)N1` (stereo not given), with 11.8 µM (active).
Regarding `Cn1cnc2c(F)c(Nc3ccc(Br)cc3F)c(C(=O)NOCCO)cc21`, the “viability (% of DMSO)” value is 117% (inactive).
Same read-out and setting: the value for `O=C(CN1C(=O)C2(CCCC2)NC[C@H]1c1cc(F)cc(F)c1)Nc1ccc2c(c1)C[C@@]1(C2)C(=O)Nc2ncccc21` was 112% (inactive).
Take `CC(=O)N[C@H]1[C@@H]([C@H](O)[C@H](O)CO)OC(C(=O)O)=C[C@@H]1N=C(N)N`: the “viability (% of DMSO)” value was 100% (inactive).
In the case of `N#Cc1c(C2CCNCC2)cc(-c2c(O)cccc2OCC2CC2)nc1N`, the Potency was 16.6 µM (active).
Same read-out and setting: the value for `CCOc1cc2c(c(F)c1OCC)C(=N)N(CC(=O)c1cc(N3CCOCC3)c(OC)c(C(C)(C)C)c1)C2` was 14.8 µM (active); that for `CCOC(=O)N1CCN([N+]([O-])=NOc2ccc([N+](=O)[O-])cc2[N+](=O)[O-])CC1` was 1.48 µM (active).
Regarding `CCCCOc1ccc(C(=O)Nc2ccc(F)cc2F)cc1`, the “viability (% of DMSO)” value is 129% (inactive).
As to `COc1ccc(C[C@@H](C)[C@@H](C)Cc2ccc(OC)c(OC)c2)cc1OC`, the Potency was 0.296 µM (active).
With `N#CC(=C(O)c1ccc(Cl)cc1Cl)c1nc2cc(Cl)ccc2c(=O)[nH]1`, the “viability (% of DMSO)” value is 113% (inactive).
As to `CC(=O)ON=C1C(c2c(O)[nH]c3cc(Br)ccc23)=Nc2ccccc21`, the Potency was 5.26 µM (active).
Regarding `C[C@@H]1[C@H](C)CC[C@]2(C(=O)O)CC[C@]3(C)C(=CC[C@@H]4[C@@]5(C)C[C@@H](O)[C@H](O)[C@@](C)(CO)[C@H]5CC[C@]43C)[C@@H]12`, the “viability (% of DMSO)” value is 87.7% (inactive).
Consider `Cc1[nH]c(C=C2C(=O)Nc3ccccc32)c(C)c1CCC(=O)O`, for which the Potency is 4.69 µM (active).
In the case of `COc1cc(C[C@@H](CO)[C@H](CO)Cc2ccc(O)c(OC)c2)ccc1O`, the Potency is 0.662 µM (active).
Take `O=C(Nc1nnc(-c2ccco2)o1)c1cc(-c2ccccc2)nc2ccccc12`: the Potency was 18.7 µM (active).
Still for that read-out and setting: the value for `CC(C)(N)c1ccc(-c2nc3ccccc3nc2-c2ccccc2)cc1` was 5.9 µM (active).
For `NC(=O)c1ncn([C@@H]2O[C@H](CO)[C@@H](O)[C@@H]2O)c1O`, the “viability (% of DMSO)” value is 109% (inactive).
On to `COC(=O)[C@@H]1[C@H]2C[C@@H]3c4[nH]c5ccccc5c4CCN3C[C@@H]2CC[C@@H]1O`, for which the “viability (% of DMSO)” value is 124% (inactive).
As for `CC(C=CC1=C(C)CCCC1(C)C)=CC=CC(C)=CC(=O)Nc1ccc(O)cc1`, the Potency was 3.82 µM (active).
Same read-out and setting: the value for `CS[C@H]1SC[C@@H]2C(=O)N(C)[C@H](C(C)C)C(=O)OC[C@H](NC(=O)c3cnc4ccccc4n3)C(=O)N[C@H](C)C(=O)N(C)[C@@H]1C(=O)N(C)[C@H](C(C)C)C(=O)OC[C@H](NC(=O)c1cnc3ccccc3n1)C(=O)N[C@H](C)C(=O)N2C` was 0.001 µM (active); that for `COc1ccc(S(=O)(=O)Nc2cccnc2Nc2ccc(O)cc2)cc1` was 0.0264 µM (active).
For the compound `COc1cc(N2CCC(C(N)=O)CC2)ccc1Nc1nc(N)c(Cl)c(Nc2ccccc2S(=O)(=O)C(C)C)n1`, the Potency is 0.0833 µM (active).
For the compound `CC(C)c1cc(C(C)C)c(CC(=O)NS(=O)(=O)Oc2c(C(C)C)cccc2C(C)C)c(C(C)C)c1`, the “viability (% of DMSO)” value is 110% (inactive).
Consider `COC(=O)C=CC(=O)OC`, for which the Potency was 1.32 µM (active).
On to `N[C@H]1CN(c2c(F)cc3c(=O)c(C(=O)O)cn(C4C[C@@H]4F)c3c2Cl)CC12CC2` (stereo not given in full), for which the “viability (% of DMSO)” value was 114% (inactive).
In the case of `COc1cc(O)c2c(c1)C1OC1C[C@H](O)[C@H](O)C(=O)C=CC[C@H](C)OC2=O` (stereo not given in full), the Potency is 4.18 µM (active).
On to `O=S(=O)(O)CCSSCCS(=O)(=O)O`, for which the “viability (% of DMSO)” value is 130% (inactive).
In the case of `Nc1ncn([C@@H]2O[C@H](CO)[C@@H](O)[C@@H]2O)c(=O)n1`, the Potency was 3.32 µM (active).
`CN[C@@H]1C[C@H]2O[C@@](C)([C@H]1OC)n1c3ccccc3c3c4c(c5c6ccccc6n2c5c31)C(=O)N[C@H]4O`: the Potency was 0.0469 µM (active).
Consider `COc1cc(OC)c(NC(=O)Nc2cc(C)on2)cc1Cl`, for which the “viability (% of DMSO)” value was 115% (inactive).
For `NC[C@H]1O[C@H](O[C@H]2[C@@H](O)[C@@H](O[C@H]3O[C@H](CO)[C@@H](O)[C@H](N)[C@@H]3O)[C@H](N)C[C@@H]2N)[C@H](N)C[C@H]1O`, the “viability (% of DMSO)” value is 118% (inactive).
The same measure, in the same setting: then `C[C@@H]1CC[C@@]2(OC1)OC1CC3C4CC=C5CC(O)CCC5(C)C4CCC3(C)C1[C@@H]2C` (stereo not given in full), with 134% (inactive).
Take `C[C@H]1[C@@H](OC(=O)CCC(=O)O)O[C@@H]2O[C@@]3(C)CC[C@@H]4[C@H](C)CC[C@@H]1[C@@]24OO3`: the Potency is 5.26 µM (active).
For `CCNC(=O)c1cc2c(-c3cc(OCCN4CCCC4)c(Cl)cc3Cl)nc(N)nc2s1`, the Potency was 1.05 µM (active).
On to `O=C1CSC(=O)N1C(CCc1ccncc1)COc1ccc(-c2cccc([N+](=O)[O-])c2)cc1` (stereo not given), for which the Potency was 4.18 µM (active).
On the same count and under the same terms, then `CCOC(=O)N1CCN([N+]([O-])=NOc2ccc([N+](=O)[O-])cc2C#N)CC1`, with 1.05 µM (active); and `CCc1cc(C(C)=NOCc2ccc(C3CCCCC3)c(C(F)(F)F)c2)ccc1CN1CC(C(=O)O)C1`, with 20.9 µM (active).
As for `C[C@@H](Cc1cc2c(c(C(N)=O)c1)N(CCCO)CC2)NCCOc1ccccc1OCC(F)(F)F`, the Potency was 11.8 µM (active).
In the case of `FC(F)(F)c1ccc(Nc2nc3ccc(Oc4ccnc(-c5ncc(C(F)(F)F)[nH]5)c4)cc3[nH]2)cc1`, the Potency was 23.5 µM (active).
